Test results from PubChem BioAssay (Tox21).
Records with an inconclusive call do not appear. A call without a number means that no potency is given here. Unmarked numbers belong to inactive results. Activity calls are given as the source filed them. Calls follow the shape of the dose curve; as a rule, active = well fitted cell-killing curve with a large enough effect in the repeat runs; inconclusive = weak or mixed curves, or effect the other way; inactive = no such curve, though single readings can be large or run the other way.

Experiment: qHTS assay to identify small molecule antagonists of the vitamin D receptor (VDR) signaling pathway - cell viability counter screen (AID 743225); also: nearly all actives have a fitted effect of over 50% in size
Settings: VDR-bla HEK293T viability, CellTiter-Glo luminescence, 16 h; series mostly up to 61 µM
Procedure, shortened: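 Same-well multiplex: following 16 h treatment of HEK 293T cells carrying a UAS-driven beta-lactamase reporter with compound and agonist (3 nM final), and a 2 h FRET substrate step, CellTiter-Glo was added and luminescence read after 30 min.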

SMILES | Potency | viability change, negative = cytotoxic
CC(CN)CCCN (stereo not drawn) | inactive | –
CCN(CCO)CCCC(C)Nc1ccnc2cc(Cl)ccc12 (stereo not drawn) | – | -0.399% [at 6.95 µM]
CC(C)(C)c1cc(CO)cc(C(C)(C)C)c1O | inactive | –
CC(=O)O[C@H]1C[C@@H]2CC[C@@H]3[C@H](CC[C@@]4(C)[C@H]3C[C@H]([N+]3(C)CCCCC3)[C@@H]4OC(C)=O)[C@@]2(C)C[C@@H]1N1CCCCC1 | inactive | –
CC(C)CCCC(C)CCO (stereo not drawn) | inactive | –
CC(=O)NCCCS(=O)(=O)O | inactive | –
CCCCC(CC)(CO)CO | inactive | –
N#CCCNCCC#N | inactive | –
CCCCOC(=O)c1ccccc1C(=O)OCC(CC)CCCC (stereo not drawn) | inactive | –
CCOc1ccc2[nH]cc(C(=O)NCc3ccccc3)c(=O)c2n1 | inactive | –
CCCCCCCCC(CO)CCCCCC (stereo not drawn) | inactive | –
CCCCOC(O)CC (stereo not drawn) | inactive | –
O=C1CCCCCO1 | inactive | –
O=c1[nH]cnc2ccccc12 | inactive | –
COCCOCCOCCOCCOC | inactive | –
CC(C)c1ccccc1C(C)C | inactive | –
N#CCc1cccc(C(F)(F)F)c1 | inactive | –
Nc1nc(N)c(-c2ccccc2)s1 | inactive | –
CNS(=O)(=O)Cc1ccc2[nH]cc(CCN(C)C)c2c1 | inactive | –
O=C(O)C1CCC(C(=O)O)CC1 (stereo not drawn) | inactive | –
COC(Cc1ccccc1)OC | inactive | –
O=C(O)/C=C/c1cnc[nH]1 | inactive | –
CCN1CCC[C@H]1CNC(=O)c1c(OC)ccc(Br)c1OC | inactive | –
N[C@H]1C(O)O[C@H](CO)[C@H](O)[C@@H]1O (stereo partly drawn) | inactive | –
C=CCCCCCC | inactive | –
COC(=O)C(C)=O | inactive | –
Oc1ccc(Sc2ccc(O)cc2)cc1 | inactive | –
CC(C)NCC(O)COc1ccc(CC(N)=O)cc1 (stereo not drawn) | inactive | –
